These results are taken from ChEMBL document CHEMBL4808148, “HDAC6 screening dataset using tau-based substrate in an enzymatic assay yields selective inhibitors and activators” (2021).

About 390 (7%) of roughly 5,600 compounds showed an effect of 50% or more. The sample as a whole holds a higher share of strong results than the screen did. Residues, ends and D or L forms follow the SMILES beside them.

As a reminder, the inhibition is the change of the read-out against control, counted positive when it falls.

For assay [1], the target named is T1, Protein deacetylase HDAC6 (Homo sapiens) (UniProt Q9UBN7).
T1 sequence (whole entry): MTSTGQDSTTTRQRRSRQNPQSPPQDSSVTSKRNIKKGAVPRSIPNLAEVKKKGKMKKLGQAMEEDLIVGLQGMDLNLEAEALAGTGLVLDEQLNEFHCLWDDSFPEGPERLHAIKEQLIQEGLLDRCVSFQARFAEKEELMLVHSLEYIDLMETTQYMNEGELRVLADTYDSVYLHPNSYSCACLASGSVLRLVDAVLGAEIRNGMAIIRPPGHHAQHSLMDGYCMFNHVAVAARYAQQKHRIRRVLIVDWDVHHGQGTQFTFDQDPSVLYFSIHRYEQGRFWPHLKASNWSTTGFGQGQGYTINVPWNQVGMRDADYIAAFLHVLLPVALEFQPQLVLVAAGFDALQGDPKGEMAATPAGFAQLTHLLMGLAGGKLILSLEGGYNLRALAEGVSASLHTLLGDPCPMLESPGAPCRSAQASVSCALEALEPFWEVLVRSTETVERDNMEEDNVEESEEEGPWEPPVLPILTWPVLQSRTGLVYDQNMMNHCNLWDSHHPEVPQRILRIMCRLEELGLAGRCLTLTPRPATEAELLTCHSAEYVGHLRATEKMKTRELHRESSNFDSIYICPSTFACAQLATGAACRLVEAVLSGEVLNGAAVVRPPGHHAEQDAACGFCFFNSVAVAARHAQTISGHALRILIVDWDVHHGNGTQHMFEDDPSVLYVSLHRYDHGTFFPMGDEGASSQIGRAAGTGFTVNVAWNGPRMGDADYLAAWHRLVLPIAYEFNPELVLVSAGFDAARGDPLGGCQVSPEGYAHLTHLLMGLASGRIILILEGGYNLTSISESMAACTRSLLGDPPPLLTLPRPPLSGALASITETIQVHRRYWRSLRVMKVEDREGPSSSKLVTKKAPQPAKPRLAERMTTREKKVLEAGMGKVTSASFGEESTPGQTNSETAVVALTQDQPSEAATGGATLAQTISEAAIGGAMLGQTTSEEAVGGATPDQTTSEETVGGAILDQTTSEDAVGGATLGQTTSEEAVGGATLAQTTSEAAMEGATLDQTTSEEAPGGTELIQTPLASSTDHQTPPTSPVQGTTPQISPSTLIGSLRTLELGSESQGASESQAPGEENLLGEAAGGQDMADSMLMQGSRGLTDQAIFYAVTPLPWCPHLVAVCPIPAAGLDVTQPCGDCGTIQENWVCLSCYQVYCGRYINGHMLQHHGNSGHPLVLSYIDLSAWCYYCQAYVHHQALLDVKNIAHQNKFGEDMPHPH
To be noted: at 10 µM.

Assay [2] deals with Protein deacetylase HDAC6 (Homo sapiens) (UniProt Q9UBN7). To be noted: at 10 µM. The source holds these as a separate data set.

As for `O=C(O[C@@H]1C[C@@H]2C[C@H]3C[C@H](C1)N2CC3=O)c1c[nH]c2ccccc12`, the inhibition in assay [1] stood at 61.3%. Turning to `COc1cccc2c1C(=O)c1c(O)c3c(c(O)c1C2=O)C[C@@](O)(C(=O)CO)C[C@@H]3O[C@H]1C[C@H](N2CCO[C@H](OC)C2)[C@H](O)[C@H](C)O1`, the inhibition in assay [1] worked out at 43.2%. In the case of `O=C(CC1CC(c2ccc(F)cc2F)=NO1)N1CCOCC1` (racemic), the inhibition in assay [1] was 99.4%. Still for that read-out and setting: for `COc1ccc(Nc2ccn(-c3ccccc3)n2)cc1` the value was 101%.

Regarding `COc1cc2c(Oc3ccc4[nH]c(C)cc4c3F)ccnc2cc1OCC1(N)CC1`, the inhibition in assay [1] stood at 54.9%. On the same count and under the same terms, for `O=C(OCCN1CCOCC1)c1cccnc1Nc1cccc(C(F)(F)F)c1` the value was 62%; for `Cc1ccc(-n2nc(C(C)(C)C)cc2NC(=O)NCc2cc(F)ccc2Oc2ccc3c(cnn3CCO)c2)cc1`, 30.6%. Still for that read-out and setting: for `CN(C)[C@@H]1CCc2[nH]c3ccc(NC(=O)c4ccc(F)cc4)cc3c2C1` the value was 6.78%; for `COc1cc(N2CCN(C)CC2)ccc1Nc1ncc2c(n1)N(C)c1ccccc1C(=O)N2C`, 0.79%; for `N=C(N)Nc1ccc(C(=O)Oc2ccc3cc(C(=N)N)ccc3c2)cc1`, 29.9%. Regarding `CC(C(=O)O)c1ccc(-c2ccccc2)c(F)c1` (racemic), the inhibition in assay [1] came to 13.4%.

With `CC(C)CC(NC(=O)C1CCCN1)C(=O)NCC(N)=O` (stereo not drawn) (H-Pro-Leu-Gly-NH2; configuration not given here), the inhibition in assay [1] worked out at 40.6%.

Turning to `Cn1cc(-c2cc(Oc3cc(F)c(NC(=O)C4(C(=O)Nc5ccccc5)CC4)cc3F)ccn2)cn1`, the inhibition in assay [1] was 13.7%. For the compound `CCOc1c2c(c(OCC)c3ccccc13)C(=O)N(c1ccc(CC(=O)NS(=O)(=O)c3ccccc3)cc1)C2`, the inhibition in assay [1] is 3.49%. For the compound `CCCCN1[C@@H]2CC[C@H]1C[C@@H](OC(c1ccc(F)cc1)c1ccc(F)cc1)C2`, in assay [1], the inhibition is 7.33%. On to `NC(=O)c1cc[n+](CC2=C(C(=O)[O-])N3C(=O)[C@@H](NC(=O)Cc4cccs4)[C@H]3SC2)cc1`, for which, in assay [1], the inhibition came out at -9.58%. Still for that read-out and setting: for `Nc1ncnc2c1ncn2[C@@H]1O[C@H](COP(=O)(O)OP(=O)(O)OP(=O)(O)O)[C@@H](O)[C@H]1O` the value was -7.9%.

Take `O=C(O)Cc1ccc2c(c1)C(=O)c1ccccc1CO2`: in assay [1], the inhibition worked out at 75%. On the same count and under the same terms, under `CNC(=O)Oc1cccc2ccccc12` stands 25.3%. For the compound `CSCC[C@H](NC(=O)[C@H](Cc1ccccc1)NC(=O)CNC(=O)CNC(=O)[C@@H](N)Cc1ccc(O)cc1)C(=O)O`, the inhibition in assay [1] came out at -7.67%.

Take `Cc1ccc(Cl)c(OCC(O)CNC(C)(C)C)c1` (stereo not drawn): the inhibition in assay [1] was 14.8%. Same read-out and setting: for `O=C(O[C@H]1[C@H](OC(=O)c2cccnc2)[C@@H](OC(=O)c2cccnc2)[C@H](OC(=O)c2cccnc2)[C@@H](OC(=O)c2cccnc2)[C@H]1OC(=O)c1cccnc1)c1cccnc1` the value was -5.99%; for `CC(C)OC(=O)N[C@H]1Cc2c(n(Cc3ccccn3)c3ccc(C#N)cc23)C1`, -8.91%; for `CCCOC(=O)c1ccccc1`, 8.38%. For `O=C(Nc1ccncc1)C(=O)c1cn(Cc2ccc(Cl)cc2)c2ccccc12`, the inhibition in assay [1] worked out at 11.2%. The same measure, in the same setting: for `Nc1nccc(Oc2ccc(NC(=O)c3cn(COP(=O)(O)O)cc(-c4ccc(F)cc4)c3=O)cc2F)c1Cl` the value was 21.9%.

On to `COc1cc(O)c(C(=O)c2ccccc2)cc1S(=O)(=O)O`, for which, in assay [1], the inhibition worked out at -4.32%. In the case of `C/C1=C/C[C@@H](/C(C)=C/c2csc(C)n2)OC(=O)C[C@H](O)C(C)(C)C(=O)[C@H](C)[C@@H](O)[C@@H](C)CCC1`, in assay [1], the inhibition was -9.51%.

Take TOCOFERSOLAN, CHEMBL2108106: the inhibition in assay [2] came to 6.6%.

With `C/C(=C(/CCOC(=O)C(C)C)SS/C(CCOC(=O)C(C)C)=C(\C)N(C=O)Cc1cnc(C)nc1N)N(C=O)Cc1cnc(C)nc1N`, the inhibition in assay [1] is 9.58%. With `O=C(O)C1CSCN1` (stereo not drawn), in assay [1], the inhibition worked out at 8.04%.

As for `CNC(=O)COC(=O)NCCC1CCN(c2cccc(C)n2)CC1`, in assay [1], the inhibition was 23.1%.

`C[N+](C)(CF)CCO`: the inhibition in assay [1] turned out to be 0.62%.

`COC(=O)/C=C/C(=O)OCCN1C(=O)CCC1=O`: the inhibition in assay [1] came out at -0.93%.

In the case of `Cc1c(F)cc(C(=O)NC2CC2)cc1-c1c(F)cn2c(C(C)(C)C)nnc2c1F`, the inhibition in assay [1] is -2%. On to `CCOCCOc1ccccc1C(N)=O`, for which the inhibition in assay [1] was 5.9%. On the same count and under the same terms, for `N#Cc1ccc2[nH]c(O)c(-c3ccc(CN4CCOCC4)cn3)c2c1` the value was 11.3%; for `CCCCCCCCCCCCC/C=C/[C@@H](O)[C@@H](N)COP(=O)([O-])OCC[N+](C)(C)C`, 23.4%. As for `O=c1[nH]c(CCl)nc2sc3c(c12)CCCC3`, the inhibition in assay [1] was found to be 83.4%. `Cc1nc(-c2cccnc2)sc1C(=O)Nc1ccccc1-c1cn2c(CN3CCOCC3)csc2n1`: the inhibition in assay [1] is 11.9%. On to `C[C@@H]1CC2C3CCC4=CC(=O)C=C[C@]4(C)[C@@]3(F)[C@@H](O)C[C@]2(C)[C@H]1C(=O)CO` (stereo partly drawn), for which the inhibition in assay [1] was 6.55%. With `Oc1ccc2ccccc2c1`, the inhibition in assay [1] came out at 57.1%. On the same count and under the same terms, for `C[n+]1ccccc1CN=O` the value was 10.8%.

On to `Oc1ccc(Cl)cc1`, for which the inhibition in assay [1] was -5.79%. Consider `N[C@@H]1CCN(c2cccnc2)C1`, for which, in assay [1], the inhibition was determined as 18.5%.

As for `O=C1NC(=S)NC(=O)C1C(=O)Nc1ccccc1`, in assay [1], the inhibition is 96.3%. Still for that read-out and setting: for `O=C(Nc1cc(C(F)(F)F)cc(C(F)(F)F)c1)c1cc(Cl)ccc1O` the value was 3.28%; for `CC1=C[C@H](O)CC(C)(C)[C@H]1/C=C/C(C)=C/C=C/C(C)=C/C=C/C=C(C)/C=C/C=C(C)/C=C/C1=C(C)C[C@@H](O)CC1(C)C`, 5.04%.
